# Experimental data reported in PMC7862700, “An all-to-all approach to the identification of sequence-specific readers for epigenetic DNA modifications on cytosine”.
# Assays:
# Experiment in all cases: DAPPL (digital affinity profiling via proximity ligation, sequencing); 10 mM Tris-HCl pH 7.5, 50 mM NaCl, 1 mM DTT, 4% glycerol, room temperature, 30 min; GST-TFs on glutathione beads, 16-mer random dsDNA library, 0.1% formaldehyde crosslink after washing; high values mean tight binding
# Conditions in all cases: protein: recombinant; tags: N-terminal GST; dsDNA, one strand shown
# FLI1 = target: T1, FLI1 (Homo sapiens, UniProt Q01543 1-452)
# T1 sequence: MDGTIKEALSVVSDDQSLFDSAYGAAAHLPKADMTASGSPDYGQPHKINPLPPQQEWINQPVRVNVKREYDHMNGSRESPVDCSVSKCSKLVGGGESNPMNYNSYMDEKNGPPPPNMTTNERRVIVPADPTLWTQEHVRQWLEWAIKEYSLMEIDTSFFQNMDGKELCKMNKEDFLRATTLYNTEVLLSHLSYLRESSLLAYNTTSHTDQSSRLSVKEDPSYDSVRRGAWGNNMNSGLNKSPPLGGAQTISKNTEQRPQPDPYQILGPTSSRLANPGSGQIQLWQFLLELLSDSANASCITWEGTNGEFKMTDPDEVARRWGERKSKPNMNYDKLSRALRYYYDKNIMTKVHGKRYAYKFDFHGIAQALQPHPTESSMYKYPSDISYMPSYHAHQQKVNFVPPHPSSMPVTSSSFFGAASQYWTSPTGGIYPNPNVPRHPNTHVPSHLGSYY
# How it was run: (§1)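 Human transcription factors were made in yeast as GST fusions, captured on glutathione beads and barcoded with DNA. With a tag-only sample included, the pool was incubated with 200 nmole of a random double-stranded 16-mer DNA library in Tris/NaCl/DTT/glycerol buffer at room temperature for 30 min, then crosslinked with 0.1% formaldehyde after washing, ligated by proximity, amplified and sequenced. For binding signal, each hexamer's read frequency for a factor is divided by its frequency for the tag-only sample.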
# ELK3 = target: T2, ELK3 (Homo sapiens, UniProt P41970 1-407)
# T2 sequence: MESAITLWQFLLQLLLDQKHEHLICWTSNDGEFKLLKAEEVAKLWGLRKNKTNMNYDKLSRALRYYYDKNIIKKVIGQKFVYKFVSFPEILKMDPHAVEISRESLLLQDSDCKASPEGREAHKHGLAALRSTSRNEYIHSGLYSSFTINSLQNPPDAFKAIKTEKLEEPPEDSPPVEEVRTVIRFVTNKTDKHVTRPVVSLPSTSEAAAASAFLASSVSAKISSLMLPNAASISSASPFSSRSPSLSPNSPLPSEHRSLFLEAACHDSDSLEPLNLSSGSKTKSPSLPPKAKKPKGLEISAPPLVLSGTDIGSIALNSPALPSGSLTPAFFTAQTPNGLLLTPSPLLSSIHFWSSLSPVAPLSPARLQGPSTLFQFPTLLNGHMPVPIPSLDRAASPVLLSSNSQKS
# How it was run: as §1
# SPIC = target: T3, SPIC (Homo sapiens, UniProt Q8N5J4 1-248)
# T3 sequence: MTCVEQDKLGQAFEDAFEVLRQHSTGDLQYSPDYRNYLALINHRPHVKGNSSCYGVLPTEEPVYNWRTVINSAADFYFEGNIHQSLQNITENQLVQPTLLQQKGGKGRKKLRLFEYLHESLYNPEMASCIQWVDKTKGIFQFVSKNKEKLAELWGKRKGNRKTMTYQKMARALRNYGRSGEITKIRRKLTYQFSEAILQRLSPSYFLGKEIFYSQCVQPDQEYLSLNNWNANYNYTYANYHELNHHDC
# How it was run: as §1
# ELF4 = ELF4 (Homo sapiens, UniProt Q99607 1-663)
# How it was run: as §1
# ELF3 = target: T4, ELF3 (Homo sapiens, UniProt P78545 1-371)
# T4 sequence: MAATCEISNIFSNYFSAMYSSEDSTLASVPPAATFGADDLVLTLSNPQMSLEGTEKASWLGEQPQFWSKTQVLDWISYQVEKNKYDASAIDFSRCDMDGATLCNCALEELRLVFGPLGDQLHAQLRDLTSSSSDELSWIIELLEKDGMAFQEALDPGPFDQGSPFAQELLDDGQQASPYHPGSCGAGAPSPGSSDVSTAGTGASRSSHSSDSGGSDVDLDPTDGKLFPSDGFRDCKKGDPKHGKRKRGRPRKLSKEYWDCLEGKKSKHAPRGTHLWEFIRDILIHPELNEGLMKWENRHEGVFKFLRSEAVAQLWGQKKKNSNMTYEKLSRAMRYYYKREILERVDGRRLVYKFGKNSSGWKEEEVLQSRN
# How it was run: as §1
# ETV1 = ETV1 (Homo sapiens, UniProt P50549 1-477)
# How it was run: as §1
# ETV3L = target: T5, ETV3L (Homo sapiens, UniProt Q6ZN32 1-361)
# T5 sequence: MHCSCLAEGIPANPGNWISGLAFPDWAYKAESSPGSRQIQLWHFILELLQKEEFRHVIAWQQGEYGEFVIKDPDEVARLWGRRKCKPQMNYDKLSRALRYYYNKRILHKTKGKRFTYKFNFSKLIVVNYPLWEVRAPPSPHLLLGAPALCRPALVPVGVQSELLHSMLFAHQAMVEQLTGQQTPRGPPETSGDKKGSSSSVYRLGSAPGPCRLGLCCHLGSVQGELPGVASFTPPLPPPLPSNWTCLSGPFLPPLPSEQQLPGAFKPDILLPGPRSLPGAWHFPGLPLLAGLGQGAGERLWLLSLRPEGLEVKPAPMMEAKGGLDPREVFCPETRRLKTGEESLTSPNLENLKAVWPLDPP
# How it was run: as §1
# ETS2 = target: T6, ETS2 (Homo sapiens, UniProt P15036 1-469)
# T6 sequence: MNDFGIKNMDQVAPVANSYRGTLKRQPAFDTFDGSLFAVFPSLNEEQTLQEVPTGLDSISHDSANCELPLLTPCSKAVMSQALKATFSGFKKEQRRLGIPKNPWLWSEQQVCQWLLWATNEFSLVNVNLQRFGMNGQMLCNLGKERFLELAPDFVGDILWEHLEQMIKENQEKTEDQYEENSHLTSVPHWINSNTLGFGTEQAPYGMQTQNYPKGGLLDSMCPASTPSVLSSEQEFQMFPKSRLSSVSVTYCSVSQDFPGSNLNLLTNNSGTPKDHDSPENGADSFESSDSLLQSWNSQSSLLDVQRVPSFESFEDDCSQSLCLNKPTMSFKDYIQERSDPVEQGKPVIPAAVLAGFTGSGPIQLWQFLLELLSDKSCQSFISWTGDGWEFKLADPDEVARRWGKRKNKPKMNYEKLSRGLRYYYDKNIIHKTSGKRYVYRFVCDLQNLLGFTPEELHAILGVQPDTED
# How it was run: as §1
# ETV3 = target: T7, ETV3 (Homo sapiens, UniProt P41162-2 1-143)
# T7 sequence: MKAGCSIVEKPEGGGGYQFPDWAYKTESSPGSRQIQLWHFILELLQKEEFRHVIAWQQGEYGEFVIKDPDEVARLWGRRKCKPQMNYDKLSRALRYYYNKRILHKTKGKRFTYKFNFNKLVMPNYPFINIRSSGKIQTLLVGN
# How it was run: as §1
# ETV1, sequence (P50549 whole entry): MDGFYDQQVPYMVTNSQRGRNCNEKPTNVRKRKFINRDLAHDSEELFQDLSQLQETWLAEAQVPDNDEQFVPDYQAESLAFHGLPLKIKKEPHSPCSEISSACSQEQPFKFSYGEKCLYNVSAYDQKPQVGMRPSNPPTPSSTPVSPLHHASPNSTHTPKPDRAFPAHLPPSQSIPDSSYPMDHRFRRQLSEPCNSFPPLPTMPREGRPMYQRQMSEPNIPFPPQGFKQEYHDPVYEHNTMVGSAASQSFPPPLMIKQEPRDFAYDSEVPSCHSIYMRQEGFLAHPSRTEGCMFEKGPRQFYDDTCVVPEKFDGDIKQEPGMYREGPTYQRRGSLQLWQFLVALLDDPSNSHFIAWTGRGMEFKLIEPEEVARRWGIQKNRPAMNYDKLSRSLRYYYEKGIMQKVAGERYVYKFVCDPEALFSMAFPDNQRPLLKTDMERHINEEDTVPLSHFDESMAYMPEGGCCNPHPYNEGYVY
# ELF4, sequence (Q99607 whole entry): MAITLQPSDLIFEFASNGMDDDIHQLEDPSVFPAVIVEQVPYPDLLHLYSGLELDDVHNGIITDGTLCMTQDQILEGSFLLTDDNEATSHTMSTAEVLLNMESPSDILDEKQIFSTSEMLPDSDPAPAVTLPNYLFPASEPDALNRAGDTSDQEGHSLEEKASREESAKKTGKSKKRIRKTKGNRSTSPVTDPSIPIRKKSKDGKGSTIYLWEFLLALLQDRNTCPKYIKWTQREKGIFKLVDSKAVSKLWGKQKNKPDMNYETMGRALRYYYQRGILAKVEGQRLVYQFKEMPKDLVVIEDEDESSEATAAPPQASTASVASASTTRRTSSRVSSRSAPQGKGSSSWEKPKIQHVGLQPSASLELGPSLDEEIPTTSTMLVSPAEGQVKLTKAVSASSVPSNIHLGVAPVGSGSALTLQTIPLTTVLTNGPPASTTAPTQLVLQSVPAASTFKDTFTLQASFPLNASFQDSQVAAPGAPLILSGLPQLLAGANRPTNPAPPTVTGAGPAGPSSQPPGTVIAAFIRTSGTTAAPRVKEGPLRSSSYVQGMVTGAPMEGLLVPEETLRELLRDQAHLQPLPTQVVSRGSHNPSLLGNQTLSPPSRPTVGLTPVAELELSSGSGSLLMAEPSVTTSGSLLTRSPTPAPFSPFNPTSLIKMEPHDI
sequence,measurement,setting,value
GATACA,binding signal,FLI1,"1.03 fold enrichment (6-mer frequency, TF over GST control)"
same,binding signal,ELK3,"1.03 fold enrichment (6-mer frequency, TF over GST control)"
same,binding signal,SPIC,"1.07 fold enrichment (6-mer frequency, TF over GST control)"
same,binding signal,ELF4,"1.08 fold enrichment (6-mer frequency, TF over GST control)"
same,binding signal,ELF3,"1.08 fold enrichment (6-mer frequency, TF over GST control)"
same,binding signal,ETV1,"1.06 fold enrichment (6-mer frequency, TF over GST control)"
same,binding signal,ETV3L,"1.05 fold enrichment (6-mer frequency, TF over GST control)"
same,binding signal,ETS2,"1.05 fold enrichment (6-mer frequency, TF over GST control)"
same,binding signal,ETV3,"1.01 fold enrichment (6-mer frequency, TF over GST control)"
